Assay results from PubChem BioAssay AID1159580 (chemical genetic matrix, 2015).
In all, about 5,500 compounds went through this assay and about 2,000 (36%) were called active. Inconclusive results (about 18%) are left out. Rule as the data show it: active = normalized growth mostly below about 0.91 (no sharp cut-off); inconclusive = no clear call, values can overlap the other calls; inactive = mostly above about 0.92. The list shows a part of the results.

Assay: chemical genetic growth profiling, strain panel (AID 1159580);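 also: tested at 20 µM; growth read once vehicle control cultures reached saturation at 30 °C; 1 = growth at the plate median or of vehicle wells; lower values mean less growth of the strain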
Details: growth OD

Measured: normalized growth

Cn1c(=O)c2c(ncn2CCO)n(C)c1=O
inactive: S. cerevisiae deletion strains, locus YJR075W, strain HOC1, stronger effect = lower value 1 | S. cerevisiae deletion strains, locus YKL009W, strain mrt4, stronger effect = lower value 0.99 | S. cerevisiae deletion strains, locus YKL068W, stronger effect = lower value 0.991 | S. cerevisiae deletion strains, locus YKL085W, strain MDH1 (second series), stronger effect = lower value 0.993 | S. cerevisiae deletion strains, locus YKL085W, strain MDH1, stronger effect = lower value 0.993 | S. cerevisiae deletion strains, locus YKL160W, strain elf1, stronger effect = lower value 1.02 | S. cerevisiae deletion strains, locus YKL190W, strain CNB1, stronger effect = lower value 1 | S. cerevisiae deletion strains, locus YKR001C, strain vps1, stronger effect = lower value 0.997 | S. cerevisiae deletion strains, locus YKR026C, strain gcn3, stronger effect = lower value 1.02 | S. cerevisiae deletion strains, locus YKR091W, strain srl3, stronger effect = lower value 1.02 | S. cerevisiae deletion strains, locus YLL001W, strain dnm1, stronger effect = lower value 0.993 | S. cerevisiae deletion strains, locus YLL026W, stronger effect = lower value 1.02 | S. cerevisiae deletion strains, locus YLL041C, strain sdh2, stronger effect = lower value 1.02 | S. cerevisiae deletion strains, locus YLR027C, strain aat2, stronger effect = lower value 1.01 | S. cerevisiae deletion strains, locus YLR039C, strain RIC1, stronger effect = lower value 1.02 | S. cerevisiae deletion strains, locus YLR058C, strain SHM2, stronger effect = lower value 1.01 | S. cerevisiae deletion strains, locus YLR102C, strain apc9, stronger effect = lower value 0.997 | S. cerevisiae deletion strains, locus YLR113W, strain HOG1, stronger effect = lower value 0.988 | S. cerevisiae deletion strains, locus YLR221C, strain rsa3, stronger effect = lower value 1.01 | S. cerevisiae deletion strains, locus YLR258W, strain gsy2, stronger effect = lower value 1.02 | S. cerevisiae deletion strains, locus YLR262C, strain YPT6 (second series), stronger effect = lower value 1.08 | S. cerevisiae deletion strains, locus YLR262C, strain YPT6, stronger effect = lower value 1.01 | S. cerevisiae deletion strains, locus YLR268W, strain sec22, stronger effect = lower value 1.06 | S. cerevisiae deletion strains, locus YLR320W, strain mms22, stronger effect = lower value 1.03 | S. cerevisiae deletion strains, locus YLR330W, strain CHS5, stronger effect = lower value 1 | S. cerevisiae deletion strains, locus YLR342W, strain FKS1 (second series), stronger effect = lower value 0.981 | S. cerevisiae deletion strains, locus YLR342W, strain FKS1, stronger effect = lower value 1.02 | S. cerevisiae deletion strains, locus YLR357W, strain rsc2, stronger effect = lower value 1 | S. cerevisiae deletion strains, locus YLR370C, strain arc18, stronger effect = lower value 1.02 | S. cerevisiae deletion strains, locus YLR371W, strain rom2, stronger effect = lower value 1.01 | S. cerevisiae deletion strains, locus YLR384C, strain iki3, stronger effect = lower value 1.01 | S. cerevisiae deletion strains, locus YLR418C, strain cdc73, stronger effect = lower value 0.985 | S. cerevisiae deletion strains, locus YML016C, strain PPZ1, stronger effect = lower value 1 | S. cerevisiae deletion strains, locus YML032C, strain rad52, stronger effect = lower value 1.03 | S. cerevisiae deletion strains, locus YML120C, strain ndi1, stronger effect = lower value 0.986 | S. cerevisiae deletion strains, locus YML124C, strain tub3, stronger effect = lower value 1 | S. cerevisiae deletion strains, locus YMR058W, strain fet3, stronger effect = lower value 1.02 | S. cerevisiae deletion strains, locus YMR078C, strain ctf18, stronger effect = lower value 0.998 | S. cerevisiae deletion strains, locus YMR125W, strain sto1, stronger effect = lower value 1.02 | S. cerevisiae deletion strains, locus YMR129W, stronger effect = lower value 1.02 | S. cerevisiae deletion strains, locus YMR205C, strain PFK2, stronger effect = lower value 1.02 | S. cerevisiae deletion strains, locus YMR223W, strain ubp8, stronger effect = lower value 0.971 | S. cerevisiae deletion strains, locus YMR231W, strain pep5, stronger effect = lower value 1 | S. cerevisiae deletion strains, locus YMR263W, strain SAP30, stronger effect = lower value 1.02 | S. cerevisiae deletion strains, locus YMR307W, strain GAS1, stronger effect = lower value 0.975 | S. cerevisiae deletion strains, locus YNL067W, strain RPL9B, stronger effect = lower value 1.02 | S. cerevisiae deletion strains, locus YNL071W, strain lat1, stronger effect = lower value 1.01 | S. cerevisiae deletion strains, locus YNL128W, strain TEP1, stronger effect = lower value 1 | S. cerevisiae deletion strains, locus YNL153C, strain GIM3, stronger effect = lower value 1.04 | S. cerevisiae deletion strains, locus YNL183C, strain NPR1, stronger effect = lower value 0.897 | S. cerevisiae deletion strains, locus YNL209W, strain ssb2, stronger effect = lower value 1.01 | S. cerevisiae deletion strains, locus YNL233W, strain BNI4, stronger effect = lower value 1.03 | S. cerevisiae deletion strains, locus YNL248C, strain rpa49, stronger effect = lower value 1.01 | S. cerevisiae deletion strains, locus YNL250W, strain rad50, stronger effect = lower value 0.997 | S. cerevisiae deletion strains, locus YNL271C, strain bni1, stronger effect = lower value 1.01 | S. cerevisiae deletion strains, locus YNL298W, strain CLA4, stronger effect = lower value 1.01 | S. cerevisiae deletion strains, locus YNL307C, strain MCK1, stronger effect = lower value 0.969 | S. cerevisiae deletion strains, locus YNL322C, strain KRE1 (second series), stronger effect = lower value 1.05 | S. cerevisiae deletion strains, locus YNL322C, strain KRE1, stronger effect = lower value 1 | S. cerevisiae deletion strains, locus YNR049C, strain mso1, stronger effect = lower value 1.02 | S. cerevisiae deletion strains, locus YNR052C, strain pop2, stronger effect = lower value 1.01 | S. cerevisiae deletion strains, locus YOL006C, strain TOP1, stronger effect = lower value 0.99 | S. cerevisiae deletion strains, locus YOL012C, strain htz1 1.01 | S. cerevisiae deletion strains, locus YOL147C, strain pex11, stronger effect = lower value 1.01 | S. cerevisiae deletion strains, locus YOR001W, strain rrp6, stronger effect = lower value 1.02 | S. cerevisiae deletion strains, locus YOR061W, strain CKA2, stronger effect = lower value 1.01 | S. cerevisiae deletion strains, locus YOR069W, strain VPS5, stronger effect = lower value 1.01 | S. cerevisiae deletion strains, locus YOR070C, strain gyp1, stronger effect = lower value 1.02 | S. cerevisiae deletion strains, locus YOR080W, strain dia2, stronger effect = lower value 1.04 | S. cerevisiae deletion strains, locus YOR083W, strain WHI5, stronger effect = lower value 1.02 | S. cerevisiae deletion strains, locus YOR106W, strain vam3, stronger effect = lower value 1.03 | S. cerevisiae deletion strains, locus YOR136W, strain idh2, stronger effect = lower value 0.993 | S. cerevisiae deletion strains, locus YOR144C, strain elg1, stronger effect = lower value 0.997 | S. cerevisiae deletion strains, locus YOR184W, strain ser1, stronger effect = lower value 0.956 | S. cerevisiae deletion strains, locus YOR231W, strain MKK1, stronger effect = lower value 0.981 | S. cerevisiae deletion strains, locus YOR265W, strain rbl2, stronger effect = lower value 1.01 | S. cerevisiae deletion strains, locus YOR270C, strain vph1, stronger effect = lower value 1.05 | S. cerevisiae deletion strains, locus YOR290C, strain snf2, stronger effect = lower value 1.03 | S. cerevisiae deletion strains, locus YOR316C, strain cot1, stronger effect = lower value 1 | S. cerevisiae deletion strains, locus YPL051W, strain arl3, stronger effect = lower value 1.01 | S. cerevisiae deletion strains, locus YPL055C, strain LGE1, stronger effect = lower value 0.989 | S. cerevisiae deletion strains, locus YPL078C, strain atp4, stronger effect = lower value 1.02 | S. cerevisiae deletion strains, locus YPL106C, strain sse1, stronger effect = lower value 1.07 | S. cerevisiae deletion strains, locus YPL240C, strain hsp82, stronger effect = lower value 0.985 | S. cerevisiae deletion strains, locus YPL241C, strain CIN2, stronger effect = lower value 1.01 | S. cerevisiae deletion strains, locus YPL256C, strain CLN2, stronger effect = lower value 0.974 | S. cerevisiae deletion strains, locus YPR119W, strain clb2, stronger effect = lower value 1 | S. cerevisiae deletion strains, locus YPR141C, strain kar3, stronger effect = lower value 0.996 | S. cerevisiae deletion strains, locus YPR163C, strain tif3, stronger effect = lower value 1.02 | S. cerevisiae deletion strains, locus YPR167C, strain met16, stronger effect = lower value 0.997 | S. cerevisiae deletion strains, strain wtn01, stronger effect = lower value 1.03 | S. cerevisiae strains, strain wild type, stronger effect = lower value 0.998
